# In the supplement of paper PMC10127200:
# Structures can show the parent of a compound that is named as a salt.
# Experiments:
# Assay in all cases: Euclidean distance of Cell Painting phenotypic profile (signed KS, 77 features) to DMSO centroid (dimensionless distance); 5 or 10 uM (library dependent); higher = stronger phenotypic change vs DMSO (phenoactivity)
# Settings in all cases: 48 h
# 786-O = tested on: 786-O
# Procedure, shortened: (§1)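 Phenoactivity is defined as the Euclidean distance from a compound profile to the median vehicle profile. Each profile comprised 77 Harmony features, scored as signed Kolmogorov-Smirnov statistics versus same-plate vehicle wells, then plate-position corrected, correlation-weighted and replicate-averaged at the top dose. Five cancer lines and one healthy fibroblast line were exposed to library compounds for 48 h at 10 or 5 uM (0.1% DMSO final).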
# A549 = tested on: A549
# Procedure, shortened: as §1
# DU145 = tested on: DU145
# Procedure, shortened: as §1
# FB = tested on: FB
# Procedure, shortened: as §1
# HEPG2 = tested on: HEPG2
# Procedure, shortened: as §1
# OVCAR4 = tested on: OVCAR4
# Procedure, shortened: as §1
SMILES,Euclidean distance (786-O),Euclidean distance (A549),Euclidean distance (DU145),Euclidean distance (FB),Euclidean distance (HEPG2),Euclidean distance (OVCAR4)
COc1cc2ncnc(Nc3ccc(F)c(Cl)c3)c2cc1OCCCN1CCOCC1 [Gefitinib (ZD1839)],2.03,2.48,2.47,1.24,1.6,1.64
CCCOc1ccc2c(c1)CC[C@@H]1[C@@H]2CC[C@]2(C)[C@@H](OC)CC[C@@H]12 [Promestriene],1.13,0.797,0.94,1.24,0.764,1.01
O=c1cc(N2CCOCC2)oc2c(-c3ccccc3)cccc12,1.73,1.09,1.16,1.79,1.66,2.16
CCCCN1CCCC[C@H]1C(=O)Nc1c(C)cccc1C [Levobupivacaine HCl],1.01,1.33,0.6,0.871,0.852,1.49
NC(=O)c1cnc(N[C@@H]2CCCC[C@@H]2N)nc1Nc1cccc(-n2nccn2)c1,1.35,2.72,1.89,2.25,2.24,2.83
NCc1ccc(S(N)(=O)=O)cc1 [Mafenide Acetate],0.874,0.744,1.24,1.07,0.456,0.942
CCCCCCCCCCCCCCCC(=O)O[C@@H]1[C@@H](O)[C@@H](O)[C@@H]([C@H](NC(=O)[C@@H]2C[C@@H](CCC)CN2C)[C@H](C)Cl)O[C@@H]1SC [Clindamycin palmitate HCl],1.39,1.05,0.981,1.12,0.578,1.08
CC(C)c1onc(-c2c(Cl)cccc2Cl)c1COc1ccc(/C=C/c2cccc(C(=O)O)c2)c(Cl)c1,1.58,0.795,1.01,1.26,1.42,1.02
OCC1=C[C@@H](O)[C@@H]2C=CO[C@@H](O[C@@H]3O[C@H](CO)[C@@H](O)[C@H](O)[C@H]3O)[C@H]12 [Aucubin],0.893,0.414,2.53,0.949,0.503,1.5
Cc1nc(-c2ccc(OCC(C)C)c(C#N)c2)sc1C(=O)O [Febuxostat],0.758,0.915,0.667,0.514,0.375,0.978
CCCCCCCC(=O)N[C@H](CN1CCCC1)[C@H](O)c1ccc2c(c1)OCCO2 [Eliglustat],0.75,1.58,1.05,1.48,1.2,1.06
O=C(Nc1nc2cccc(-c3ccc(CN4CCS(=O)(=O)CC4)cc3)n2n1)C1CC1 [Filgotinib (GLPG0634)],0.844,0.922,1.29,1.45,2.21,1.22
CCc1oc2ccccc2c1C(=O)c1cc(Br)c(O)c(Br)c1 [Benzbromarone],0.882,0.749,0.48,1.01,0.723,1.14
COC(=O)C1=C(C)NC(C)=C(C(=O)OC2CCCN(Cc3ccccc3)C2)C1c1cccc([N+](=O)[O-])c1 (centres undefined) [Benidipine HCl],1.39,0.86,0.823,0.926,0.713,1.45
CCCCN(Cc1ccc(C(=O)NO)cc1)C(=O)Nc1ccccc1 [Nexturastat A],1.18,1.83,2.03,3.14,1.55,2.05
Cc1cccc(C)c1OCC(=O)N[C@@H](Cc1ccccc1)[C@@H](O)C[C@H](Cc1ccccc1)NC(=O)[C@H](C(C)C)N1CCCNC1=O [Lopinavir],2.06,1.69,1.44,1.1,0.896,1.92
C[C@H](Cn1cnc2c(N)ncnc21)OCP(=O)(O)O [Tenofovir],1.59,1.45,0.705,0.924,1.26,1.07
CN(C)C/C=C/C(=O)Nc1cc2c(Nc3ccc(F)c(Cl)c3)ncnc2cc1O[C@H]1CCOC1 [Afatinib (BIBW2992) Dimaleate],4.65,3.63,5.93,5.45,4.62,4.49
COC(=O)C1=C(C)NC(C)=C(C(=O)OC(C)(C)CN(C)CCC(c2ccccc2)c2ccccc2)C1c1cccc([N+](=O)[O-])c1 (centres undefined) [Lercanidipine],1.59,2.38,1.1,1.31,1.5,2.02
